In assay [1] the target is Mitogen-activated protein kinase 10 (Mus musculus) (UniProt Q61831). The experiment in a line: JNK3 AlphaScreen Assay (AID 530; active = well fitted curve in either direction with a large enough effect, not every such curve was filed as active;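 also: kinase came from lysate of stimulated human HepG2 cells; signal reports phosphorylation of biotinylated GST-cJun 1-79 at Ser73 with 10 µM ATP; series mostly up to about 57 µM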). In outline:
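HepG2 lysate (IL-1b/TNFa pre-activated) + biotin-GST-cJun 1-79 + anti-pSer73 cJun; cpd titration, 15 min RT; ATP 10 uM start; Tris pH 7.6, MgCl2, DTT, vanadate; beads in EDTA buffer; AlphaScreen.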

Assay [2] deals with Cytochrome P450 3A4 (Homo sapiens) (UniProt P08684). The experiment in a line: qHTS Assay for Inhibitors and Substrates of Cytochrome P450 3A4 (AID 884). Also: nearly all actives have a fitted effect of over 50% in size. Also: potency is read from the fitted curve at half-maximal effect. In outline: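 Luminescent readout of luciferin produced by CYP3A4 (20 nM) dealkylation of Luciferin-PPXE, 25 uM (its KM). NADPH-driven reaction ran 60 min at RT after 10 min compound preincubation; data scaled to 57 uM ketoconazole as 100% inhibition.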

Assay [3] shares this target. The assay can be described thus: qHTS Assay for Activators of Cytochrome P450 3A4 (AID 885). Also: nearly all actives have a fitted effect of over 65% in size. In outline:
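Luminescent readout of luciferin formed from 25 uM Luciferin-PPXE (KM level) by 20 nM CYP3A4 in 200 mM KPO4, with 60 min NADPH-driven reaction at room temperature after 10 min compound exposure. Ketoconazole (57 uM) defined 100% inhibition.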

The target in assay [4] is Calcium and integrin-binding protein 1 (Homo sapiens) (UniProt Q99828). The experiment in a line: Primary qHTS for Identification of Calcium Integrin Binding Protein 1 (CIB1) Competitor (AID 1508620). Also: top concentration of the series differs between compounds. In outline: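 Fluorescence polarization competition: GST-tagged CIB1 (1 uM final) preincubated with compound 15 min at room temperature, then FITC-labelled alphaIIb peptide (100 nM final) added. After 15 min at room temperature, polarization read at Ex 480/Em 540.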

Inconclusive results are not listed. Where a call stands in place of a potency, no number is given. Activity calls are given as the source filed them. Unless noted, calls follow the shape of the dose curve; as a rule, active = well fitted curve in the direction sought with a large enough effect; inconclusive = small, poorly fitted or top-dose-only effect, or another doubt; inactive = no such curve, though single readings can be large; an effect the other way counts as inactive or inconclusive.

Cytochrome P450 3A4 (Homo sapiens), sequence (P08684 whole entry, looked up): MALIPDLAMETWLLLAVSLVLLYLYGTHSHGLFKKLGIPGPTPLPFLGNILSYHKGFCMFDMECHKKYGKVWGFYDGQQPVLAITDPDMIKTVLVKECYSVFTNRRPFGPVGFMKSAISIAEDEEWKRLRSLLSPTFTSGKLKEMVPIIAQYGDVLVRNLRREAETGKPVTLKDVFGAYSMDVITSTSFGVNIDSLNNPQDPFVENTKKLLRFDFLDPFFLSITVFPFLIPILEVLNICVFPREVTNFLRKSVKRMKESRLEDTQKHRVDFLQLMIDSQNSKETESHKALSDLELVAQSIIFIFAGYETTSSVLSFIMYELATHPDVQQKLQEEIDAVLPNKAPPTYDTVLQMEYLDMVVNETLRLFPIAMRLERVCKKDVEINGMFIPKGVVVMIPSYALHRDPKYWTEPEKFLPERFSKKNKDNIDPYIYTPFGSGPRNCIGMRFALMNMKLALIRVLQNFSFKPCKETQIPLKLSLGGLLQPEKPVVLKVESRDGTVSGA
Calcium and integrin-binding protein 1 (Homo sapiens), sequence (Q99828 whole entry, looked up): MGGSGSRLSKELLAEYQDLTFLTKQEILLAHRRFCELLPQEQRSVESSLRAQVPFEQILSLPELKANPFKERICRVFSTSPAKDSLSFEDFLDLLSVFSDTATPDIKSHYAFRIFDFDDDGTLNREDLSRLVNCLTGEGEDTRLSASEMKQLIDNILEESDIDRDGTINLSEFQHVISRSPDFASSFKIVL

`COCCNc1nc(C)nc2c1nc(-c1ccccc1)n2CCN1CCCCC1`: the call in assay [1] was inactive. Besides, in assay [2], the Potency is 10 µM (active). The Potency entry in assay [3] and in assay [4] was “inactive” each time.
For the compound `CCCn1c(-c2ccc(F)cc2)nc2c(NCCN3CCSCC3)nc(C)nc21`, in assay [1], the compound was classed as inactive. In addition, in assay [2], the Potency was 20 µM (active). Moreover, the Potency result in assay [3] and in assay [4] was “inactive” each time.
Consider `CCN(CC)CCCCn1c(-c2ccccc2)nc2c(NCc3ccccc3)nc(C)nc21`, for which the result in assay [1] was inactive. Further, the Potency in assay [2] was 7.94 µM (active). In addition, the Potency entry in assay [3] and in assay [4] was “inactive” each time.
As for `CCCn1c(-c2ccc(F)cc2)nc2c(NCCN3CCOCC3)nc(C)nc21`, the compound was called inactive in assay [1]. For the same compound, in assay [2], the Potency was 7.94 µM (active). Besides, the Potency entry in assay [3] and in assay [4] was “inactive” each time.
Take `COCCNc1nc(C)nc2c1nc(-c1ccccc1)n2C1CCN(Cc2ccccc2)C1` (stereo unspecified): the call in assay [1] was inactive. In addition, the Potency in assay [2] is 12.6 µM (active). The Potency entry in assay [3] and in assay [4] was “inactive” each time.
For `Cc1nc(NCc2ccccc2)c2nc(-c3ccccc3)n(CCCN3CCCCC3C)c2n1` (stereo unspecified), in assay [1], the compound was called inactive. In assay [2], the Potency was 5.01 µM (active). Besides, the Potency entry in assay [3] and in assay [4] was “inactive” throughout.
Consider `CCN(CC)CCCC(C)n1c(-c2ccccc2)nc2c(NC3CCCCC3)nc(C)nc21` (stereo unspecified), for which the call in assay [1] was inactive. The Potency in assay [2] was 12.6 µM (active). For the same compound, the Potency result in assay [3] and in assay [4] was “inactive” in each case.
Regarding `CCCn1c(-c2ccc(F)cc2)nc2c(NCCCCN3CCCC3)nc(C)nc21`, the compound was classed as inactive in assay [1]. For the same compound, in assay [2], the Potency is 15.8 µM (active). The Potency entry in assay [3] and in assay [4] was “inactive” in each case.
For `Cc1nc(N2CCOCC2)c2nc(-c3ccccc3)n(CCN3CCCCC3)c2n1`, the outcome in assay [1] was inactive. Besides, the Potency in assay [2] was 2.51 µM (active). Also, the Potency entry in assay [3] and in assay [4] was “inactive” throughout.
`CCCn1c(-c2ccc(F)cc2)nc2c(N3CCCN(Cc4ccccc4)CC3)nc(C)nc21`: the call in assay [1] was inactive. Besides, the Potency in assay [2] is 3.16 µM (active). The Potency entry in assay [3] and in assay [4] was “inactive” throughout.
For `CCN1CCCC1Cn1c(-c2ccccc2)nc2c(NCc3ccccc3)nc(C)nc21` (stereo unspecified), the call in assay [1] was inactive. In addition, in assay [2], the Potency was 5.01 µM (active). In addition, the Potency entry in assay [3] and in assay [4] was “inactive” in each case.
`Cc1nc(N2CCOCC2)c2nc(-c3ccccc3)n(CCN(C)C)c2n1`: the outcome in assay [1] was inactive. The Potency result in assay [2] and in assay [4] was “inactive” each time.
For the compound `CCCn1c(C)nc2c(N3CCCN(Cc4ccccc4)CC3)nc(C)nc21`, in assay [1], the compound was classed as inactive. Besides, the Potency in assay [2] was 7.94 µM (active). For the same compound, the Potency result in assay [3] and in assay [4] was “inactive” throughout.
Regarding `CCCn1c(-c2ccc(F)cc2)nc2c(NCC(C)(C)CN(C)C)nc(C)nc21`, the result in assay [1] was inactive. In addition, the Potency in assay [2] was 15.8 µM (active). Besides, the Potency entry in assay [3] and in assay [4] was “inactive” in each case.
Turning to `CCN(CC)CCCCn1c(-c2ccccc2)nc2c(N(CCOC)CCOC)nc(C)nc21`, the outcome in assay [1] was inactive. The Potency in assay [2] was 12.6 µM (active). The Potency entry in assay [3] and in assay [4] was “inactive” throughout.
`CCCn1c(C)nc2c(NCCN(C(C)C)C(C)C)nc(C)nc21`: in assay [1], the outcome was inactive. The Potency entry in assay [2] and in assay [4] was “inactive” throughout.
As to `Cc1nc(N2CCOCC2)c2nc(-c3ccccc3)n(CCCN3CCOCC3)c2n1`, the call in assay [1] was inactive. Besides, in assay [2], the Potency is 15.8 µM (active). The Potency result in assay [3] and in assay [4] was “inactive” each time.
In the case of `CCCn1c(-c2ccc(F)cc2)nc2c(NC3CCN(Cc4ccccc4)C3)nc(C)nc21` (stereo unspecified), the result in assay [1] was inactive. In assay [2], the Potency is 15.8 µM (active). Also, the Potency result in assay [3] and in assay [4] was “inactive” throughout.
For the compound `CCCn1c(-c2ccc(F)cc2)nc2c(N3CCN(C)CC3)nc(C)nc21`, the compound was called inactive in assay [1]. The Potency entry in assay [3] and in assay [4] was “inactive” throughout.
`CCCCNc1nc(C)nc2c1nc(-c1ccccc1)n2CCCN1CCCCC1C` (stereo unspecified): the result in assay [1] was inactive. Besides, the Potency result in assay [3] and in assay [4] was “inactive” throughout.
On to `Cc1nc(NC2CCCCC2)c2nc(-c3ccccc3)n(CCN(C)C)c2n1`, for which the call in assay [1] was inactive. The Potency result in assay [3] and in assay [4] was “inactive” in each case.
As to `CCCn1c(-c2ccc(F)cc2)nc2c(NCC3CCCN3CC)nc(C)nc21` (stereo unspecified), in assay [1], the call was inactive. Moreover, the Potency result in assay [3] and in assay [4] was “inactive” throughout.
For the compound `CCCn1c(-c2ccc(F)cc2)nc2c(N3CCN(CCC(=O)OCC)CC3)nc(C)nc21`, the compound was called inactive in assay [1]. The Potency in assay [2] was 12.6 µM (active). Moreover, the Potency result in assay [3] and in assay [4] was “inactive” in each case.
With `Cc1nc(NCc2ccccc2)c2nc(-c3ccccc3)n(CC(C)(C)CN(C)C)c2n1`, in assay [1], the outcome was inactive. The Potency in assay [2] is 3.98 µM (active). For the same compound, the Potency result in assay [3] and in assay [4] was “inactive” in each case.
Turning to `COCCNc1nc(C)nc2c1nc(-c1ccccc1)n2CCCN1CCCCC1C` (stereo unspecified), the result in assay [1] was inactive. Further, the Potency entry in assay [3] and in assay [4] was “inactive” each time.
As for `CCCCNc1nc(C)nc2c1nc(-c1ccccc1)n2CCN1CCCC1`, the outcome in assay [1] was inactive. In addition, the Potency entry in assay [3] and in assay [4] was “inactive” in each case.

The record behind these values is PubChem BioAssay (NCATS).
